15 molecules from PubChem BioAssay (NCI) can be followed below.

Compounds without any hit were thinned out: in the full panel of roughly 83,000, 20% have a hit.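 In brief: 96-well plates, 48 h treatment, single concentration, percent growth endpoint.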 Values without a mark were called inactive. The source made the active and inactive calls. The calls were made as follows: active = growth percent below 10; inactive = the rest.

Holding throughout (test): NCI-60 one-dose screen, 48 h (100 = growth as untreated, 0 = no growth, -100 = all killed)
What all share (conditions): 10 µM unless noted

The subject of assay [1] is T-47D breast.
Assay [2] concerns BT-549 breast.
Assay [3] has as its system MDA-MB-435 melanoma.
In assay [4] the test system is SW-620 colon.
Assay [5] concerns MCF7 breast.
Assay [6] relates to HCT-116 colon.
Assay [7] concerns HCC-2998 colon.
For assay [8], the system named is KM12 colon.

On to `COc1cc(C(=O)c2cc(C(C)=O)c3c4ccccc4ccn23)cc(OC)c1OC`, for which the growth in assay [1] is 24.8%; in assay [2], 59%; in assay [3] it was 5.4% (active); in assay [4], 44.5%; in assay [5], 34.2%; in assay [6] it was 42.2%. The growth in assay [7] was 62.9%; in assay [8] it was 43.9%.
Regarding `C=CCn1c(SCC(=O)Nc2cccc(C(=O)/C=C/c3ccc(C)cc3)c2)nc2ccccc2c1=O`, the growth in assay [1] is 67.3%; in assay [2], 122%; in assay [3], 68.6%; in assay [4] it was 67.5%; in assay [5], 26.5%; in assay [6], 13.7%. In addition, the growth is 87.2% in assay [7] and 74.5% in assay [8].
For `CCOC(=O)c1nn(-c2ccccc2)c(=O)c2c(N)c(C#N)c(-c3cccs3)cc12`, the growth in assay [1] was 76.7%; in assay [2], 107%; in assay [3], 90.3%; in assay [4] it was 79.3%; in assay [5] it was 74.6%; in assay [6], 52.8%. In addition, the growth in assay [7] is 78.2%; in assay [8], 80.4%.
Regarding `IP(CCCCCCCCCCSc1n(Cc2ccc3ccccc3c2)c(-c2ccccc2)c(-c2ccccc2)[n+]1Cc1ccc2ccccc2c1)(c1ccccc1)(c1ccccc1)c1ccccc1`, the growth in assay [1] was -57.4% (active); in assay [2] it was -71.4% (active); in assay [3], -81.7% (active); in assay [4] it was -77.8% (active); in assay [5] it was -54.2% (active); in assay [6] it was -60.9% (active). Also, the results for the growth in assay [7] and in assay [8] were -86.8% (active) and -83.3% (active), respectively.
As for `COc1ccc2oc3c4[nH]c5ccccc5c4c4c(c3c2c1)C(=O)N(O)C4=O`, the growth was 97.7% in assay [1]; 104% in assay [2]; 106% in assay [3]; 92.1% in assay [4]; 90.3% in assay [5]; 104% in assay [6]. The growth in assay [7] and in assay [8] was 101% in each case.
Regarding `NC(=O)c1c(NC(=O)c2cccc(OC(F)(F)F)c2)sc2c1CCC(=O)C2`, the growth in assay [1] was 28.1%; in assay [2], 28.4%; in assay [3] it was 64.7%; in assay [4] it was 18.3%; in assay [5] it was 27.4%; in assay [6], 15.6%. Further, the growth in assay [7] was 104%; in assay [8] it was 31.4%.
Take `Cn1cc(-c2nn3cc(-c4ccncc4)nc3s2)c2cc(Cl)ccc21`: the growth in assay [1] is 31.3%; in assay [2], 46%; in assay [3], 14.5%; in assay [4], 18.8%; in assay [5], 17%; in assay [6], -52.9% (active). Moreover, the growth was 36.3% in assay [7] and 56.5% in assay [8].
Consider `CC1CCc2c(sc3nc(SCC(=O)N/N=C/c4cccc(O)c4O)n(-c4ccccc4)c(=O)c23)C1` (stereo not given), for which the growth is 74.5% in assay [1]; 127% in assay [2]; 88.4% in assay [3]; 85.4% in assay [4]; 88.3% in assay [5]; 85.8% in assay [6]. The values for the growth in assay [7] and in assay [8] were 104% and 88.9%, respectively.
`CCC(CC)n1c(=O)c(SC2=NC3C(NN2)N(CC)C(=O)N3CC)c(C(=O)O)c2ccccc21` (stereo not given): the growth was 68.4% in assay [1]; -21.6% (active) in assay [2]; 0.0073% (active) in assay [3]; 21.7% in assay [4]; 17.4% in assay [5]; 6.91% (active) in assay [6]. In addition, the growth is 24% in assay [7] and 20.7% in assay [8].
Regarding `Oc1ccc(-c2nnc(SCc3ccc(O)c4ncccc34)n2-c2ccccc2)cc1`, the growth is 14.8% in assay [1]; 26.9% in assay [2]; 21.5% in assay [3]; 16.4% in assay [4]; 2.53% (active) in assay [5]; 12.7% in assay [6]. In addition, the growth was 27.3% in assay [7] and 17.3% in assay [8].
Regarding `COc1cc2c3c(n(CCCN4CCC[C@H]4C(N)=O)c(=O)c2cc1OC)-c1cc2c(cc1C3=O)OCO2`, the growth in assay [1] is -11.4% (active); in assay [2], 27.3%; in assay [3] it was 31.8%; in assay [4], 19.7%; in assay [5], -0.242% (active); in assay [6] it was 5.37% (active). In addition, the growth in assay [7] was 30.5%; in assay [8] it was 26.1%.
In the case of `COc1ccc(-c2no[n+]([O-])c2Nc2ccccc2Br)cc1`, the growth in assay [1] is 80%; in assay [2], 113%; in assay [3], 107%; in assay [4], 101%; in assay [5], 84.9%; in assay [6] it was 93.7%. In addition, the figures for the growth in assay [7] and in assay [8] were 111% and 101%, respectively.
Consider `CCN1C(=O)N(CC)C2SC(N/N=C/c3ccc(OC)cc3)=NC21` (stereo not given), for which the growth in assay [1] was 80.9%; in assay [2], 18.9%; in assay [3] it was 0.665% (active); in assay [4] it was 20.2%; in assay [5] it was 15.2%; in assay [6] it was 6.83% (active). The results for the growth in assay [7] and in assay [8] were 13.5% and 13.9%, respectively.
With `Cn1ccnc1C(=O)/C=C/c1ccc(C(=O)Nc2ccc(NC(=O)CCNC(=O)c3csc(Br)n3)cc2)cc1`, the growth in assay [1] is 58.9%; in assay [2], 65.4%; in assay [3], 44.2%; in assay [4], 14.1%; in assay [5], 17.7%; in assay [6], 20.5%. The figures for the growth in assay [7] and in assay [8] were 106% and 33.3%, respectively.
Turning to `COc1ccc(-c2nc(SCCC(C)C)nc(N/N=C\c3ccc(O)cc3)c2C#N)cc1`, the growth in assay [1] was 76.7%; in assay [2], 67.5%; in assay [3] it was 49.5%; in assay [4] it was 54.1%; in assay [5] it was 40.3%; in assay [6], 39.6%. For the same molecule, the growth is 86.8% in assay [7] and 67% in assay [8].
